# LGR2 inh: blocks bursicon-induced cAMP signaling via Drosophila LGR2; inhibition, % at 9.99 µM; hit rate 0.35% among 380,000; HEK293 LGR2, CRE-luciferase, bursicon-stimulated, 4 h;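 active = drop in luminescence signal, shown as inhibition above about 50% in the replicate tests, limit read from the data, passing the limit was not always enough; inconclusive = probably only some replicates passing the limit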;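 also: agonist challenge used bursicon conditioned medium at about half maximal strength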
# TROY NFkB inh: inhibitors of TROY-dependent NF-kB signaling; AID 1347056; hit rate 0.98% among 360,000; inhibition, % at 10 µM; Q293 LMP1-TROYcd NF-kB luciferase reporter, 4 h;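 active = compounds whose plate-normalised and pattern-corrected inhibition of the luciferase reporter signal at the single screening dose is 50% or more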
# HSF1 inhib: HSF1 inhibition. NIH3T3-HGL HSE-luciferase, MG132-induced, luminescence 8 h; hits give low values. activity change, negative = inhibition, % at 7.5 µM (by protocol). hit rate 0.77% among 300,000;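 active = more than half of replicate wells show activity change below -50%, luminescence cut by over half; inconclusive = some wells, but at most half, below -50%; inactive = no replicate well below -50%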;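 also: luciferase reports HSF-1 transcriptional activity via heat shock element; 0% = median of DMSO wells and -100% = zero luminescence signal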
# TWEAK-Fn14 inh: inhibitors of TWEAK-Fn14 interaction signaling; hit rate 2% among 360,000; TWEAK-stimulated Fn14 reporter cells, luciferase luminescence, 8 h; inhibition, % at 10 µM; AID 1159606; in the data active = inhibition above about 50%
# HSF-1 act: increases HSF-1 driven luciferase reporter signal | NIH3T3-HGL HSF-1 luciferase reporter, MG132, 8 h; 100% = twice DMSO control signal | activation, % at 9 µM | hit rate 1.7% among 300,000;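 active = mean replicate activation of at least 50% with a set share of replicates each reaching 50%; inconclusive = only one of those two conditions met; inactive = mean below 50% and too few replicates reaching it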;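 also: 0% = median of the neutral control wells and 100% = twice that signal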
# EBV LMP1 NFkB: inhibitors of Epstein-Barr LMP1-induced NF-kappaB reporter. hit rate 0.69% among 350,000. LMP1-induced NF-kappaB luciferase reporter cells, luminescence. inhibition, % at 12.5 µM; in the data active = inhibition above about 41%; inconclusive = no clear call, values can overlap the other calls;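 also: 0% = neutral control wells and 100% = reference inhibitor control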
# Active calls of the source: *; ? = inconclusive; / = no result given. An excerpt weighted towards active compounds, which were near 3.6% of everything screened.
SMILES,LGR2 inh,TROY NFkB inh,HSF1 inhib,TWEAK-Fn14 inh,HSF-1 act,EBV LMP1 NFkB
COC(=O)CNC(=O)COC(=O)/C=C/c1ccc2ccccc2n1,4,-48,2,8,14,-25
C[C@@H]1CN([C@H](C)CO)S(=O)(=O)c2ccc(C#CC3CC3)cc2O[C@H]1CN(C)C(=O)c1ccccc1,-17,/,/,/,/,/
CCc1ccc(NC(=O)c2cnn3ccccc23)cc1,/,53*,-32,93*,-30,35
CC1CN(C(=O)c2ccc(COc3ccc(C(C)C)cc3)o2)CC(C)O1 (stereo unspecified),-52,-38,31,-56,60*,-62
O=S(=O)(c1ccc(NC(=S)Nc2ccccc2)cc1)N1CCOCC1,-16,-21,10,3,15,6
O=C(CSc1nc2ccccc2o1)Nc1nc2c(s1)CCCC2,25,0,/,89*,/,5
C=CCn1c(SCC(=O)Nc2sccc2C(N)=O)nc2sc(C)c(C)c2c1=O,/,51*,22,49,31,-3
O=S(=O)(Nc1nc2ccccc2nc1NCc1ccco1)c1ccc(Cl)cc1,/,-3,3,18,0,6
O=C(C1CC1)N1CC2(C1)[C@@H](c1ccccc1)[C@@H](CO)N2C(=O)c1cccnc1,8,/,/,/,/,/
O=C(O)c1csc(N/N=C/c2ccc(Br)cc2)n1,1,-19,39,7,81*,-7
O=Cc1cccc(OC(=O)c2ccc(Cl)cc2Cl)c1,/,/,27,/,64*,/
Cc1c(C)c2ccc(OCC(=O)Nc3ccccn3)cc2oc1=O,21,36,6,82*,-11,28
CCOc1ccc(-c2nnc(-c3ccccc3)o2)cc1,/,34,12,81*,30,-2
C/C=C/c1ccc2c(c1)[C@H]1[C@H](CCN1S(=O)(=O)c1ccc(C)cc1)[C@H](CO)N2,-8,/,/,/,/,/
N#C/C(=C/c1ccc(F)cc1)c1nc(CCN2C(=O)c3ccccc3C2=O)cs1,/,21,0,-19,11,10
CC(C)[n+]1ccn(C2=C([O-])c3ccccc3C(=O)/C2=N\S(=O)(=O)c2ccccc2)c1,/,-4,5,12,17,4
COc1cccc(/C=N/NC(=O)c2ccccc2)c1OS(=O)(=O)c1ccccc1,9,-29,6,76*,-3,1
C=CCOC(=O)C1=C(C)N(C)C(=O)NC1c1cc2c(cc1Br)OCO2 (stereo unspecified),/,82*,3,90*,-4,-18
CCC(=O)Nc1ccc2c(c1)OC[C@@H](C)N(Cc1ccccc1OC)C[C@H](C)[C@@H](OC)CN(C)C2=O,3,/,/,/,/,/
O/N=C/c1ccc(OCc2ccccc2)c(Cl)c1,-46,-58,39,-11,58*,-25
COc1c(Br)cc(Br)cc1C(=O)O,/,-9,87,-7,112*,-4
O=C(CCC(=O)c1cccs1)c1cccs1,/,-54,30,30,55*,-18
CCOc1ccccc1N1CCN(Cc2cccc(OC)c2O)CC1,4,-22,44,-1,?,2
COCCNC(=O)C1CCC(CNS(=O)(=O)c2ccccc2)CC1 (stereo unspecified),1,-5,-7,4,8,56*
CCOc1ccc(C(c2c(NC(=O)c3ccccc3)sc(C)c2C)N2CCN(C)CC2)cc1 (stereo unspecified),/,-11,14,17,6,2
SMILES,LGR2 inh,TROY NFkB inh,HSF1 inhib,TWEAK-Fn14 inh,HSF-1 act,EBV LMP1 NFkB
C[C@@H]1CN([C@@H](C)CO)C(=O)c2cc(-c3ccccc3F)cnc2O[C@@H]1CN(C)Cc1ccccc1,-3,/,/,/,/,/
COc1ccc2c3c([nH]c2c1)[C@@H](CO)N(CC1CCOCC1)CC31CN(C(=O)C2CC2)C1,3,/,/,/,/,/
Cc1ccc(-n2nc3c(=O)n(CCCC(=O)N4CCC(C(N)=O)CC4)nc(C)c3c2C)cc1,12,5,-52*,-3,-59,1
c1ccc2c(-c3cncc4ccccc34)cncc2c1,14,34,-14,54*,10,9
C[C@H]1CN([C@@H](C)CO)C(=O)c2cc(NC(=O)CCCN(C)C)ccc2O[C@@H]1CN(C)Cc1ccncc1,-8,/,/,/,/,/
CC(O)CNCCCOc1ccc(Cl)cc1C(C)(C)C (stereo unspecified),23,-9,-66*,-22,-73,6
COCC(=O)N1CCC2(CC1)CN(S(C)(=O)=O)[C@H](CO)c1c2c2ccc(OC)cc2n1C,2,/,/,/,/,/
CCCC#Cc1ccc2c(c1)O[C@@H](CN(C)C(=O)c1ccccc1)[C@@H](C)CN([C@@H](C)CO)S2(=O)=O,1,/,/,/,/,/
CCOc1ccccc1C(=O)N1CCN(c2cccc(Cl)c2)CC1,-4,23,0,-28,-2,-4
CC(=O)N1CCN(c2cc3c(cc2F)c(=O)c(C(=O)O)cn3C2CC2)CC1,-8,-24,-5,-6,-6,-8
C/C=C/c1ccc([C@@H]2[C@H](CO)N(C(=O)c3cnccn3)C23CN(C(=O)C2CC2)C3)cc1,-9,/,/,/,/,/
O=C(OC(c1ccccc1)c1nccc2ccccc12)c1ccccc1 (stereo unspecified),?,87*,/,98*,/,4
Nc1c(C(=O)OCC2CCCO2)c2nc3ccccc3nc2n1C1CCCC1 (stereo unspecified),/,60*,5,36,21,2
CCC(C)Nc1ccc(NC(C)CC)cc1 (stereo unspecified),/,39,/,69*,/,22
COC(=O)CCC(=O)Nc1nccs1,-21,-12,-4,-15,3,-7
CCc1[nH]nc2c1C1(CCN(C(=O)OCc3ccccc3)CC1)C(C#N)=C(N)O2,/,-17,7,-4,55*,9
CCC(=O)N1CC2(C1)[C@H](c1ccc(-c3ccc(C)cc3)cc1)[C@@H](CO)N2S(=O)(=O)CC,-3,/,/,/,/,/
COc1ccc(CCC(=O)Nc2cc([N+](=O)[O-])ccc2OC)cc1,3,-10,2,4,-1,-3
C[C@@H]1CN([C@@H](C)CO)C(=O)Cc2cc(NS(=O)(=O)c3cccs3)ccc2O[C@@H]1CN(C)Cc1ccncc1,4,/,/,/,/,/
COc1ccc(NC(=O)C2=Cc3ccccc3OC2)cc1,38,2,12,52*,35,-15
CC(C)(C)c1cc[n+](C2=C([O-])c3ccccc3C(=O)/C2=N\S(=O)(=O)c2ccccc2)cc1,3,60*,-25,80*,-32,/
O=C(CCNS(=O)(=O)c1cccc2nsnc12)Nc1ccc2c(c1)OCCO2,/,3,-27,58*,-28,16
Cc1ccc(S(=O)(=O)N2[C@@H](c3ccc(C(C)(C)C)cc3)C(C(=O)O)=CC[C@H]2c2cccc(Cl)c2)cc1,-5,81*,/,50*,/,4
